Most compounds without a hit are left out; they make up all but 3% or so of the library.
TSG101-PTAP inh – blocks PTAP/TSG101 interaction to inhibit HIV-1 budding. Q99816. Fluorescence polarization, FITC-PTAP peptide / Tsg101 binding. Potency, µM (titrated, usually from 115 µM), for the others: at the highest dose activity change, negative = inhibition, usual class: inhibitors. 340,000 tested, under 10 active. AID 493005; active means well fitted inhibition curve with a large enough effect in the main read-out, with a control signal flat, not every such curve was filed as active; inconclusive means small, poorly fitted or top-dose-only effect, or effect the other way, or a change in a side signal; inactive means no such curve, though single readings can be large or run the other way; further: % of control where 0% means no effect
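Compounds were pin-transferred onto Tsg101 binding domain (10 uM final) in HEPES pH 7.5 buffer, then FITC-PTAP peptide was added at 50 nM final. After 20 min at RT, polarization reported peptide displacement across a qHTS concentration series.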
USP1-UAF1 inh – blocks the human USP1/UAF1 deubiquitinase complex; O94782; recombinant USP1/UAF1, Ub-Rhodamine cleavage fluorescence; Potency, µM (highest dose often 57.1 µM), without a hit: at the highest dose activity change, negative = inhibition, most hits filed as inhibitors; 0.23% of 390,000 active; further: on the % scale 0 is the no-effect control and ±100 the full control effect; nearly all actives have a fitted effect of over 60% in size
Target sequence (O94782 whole entry, looked up): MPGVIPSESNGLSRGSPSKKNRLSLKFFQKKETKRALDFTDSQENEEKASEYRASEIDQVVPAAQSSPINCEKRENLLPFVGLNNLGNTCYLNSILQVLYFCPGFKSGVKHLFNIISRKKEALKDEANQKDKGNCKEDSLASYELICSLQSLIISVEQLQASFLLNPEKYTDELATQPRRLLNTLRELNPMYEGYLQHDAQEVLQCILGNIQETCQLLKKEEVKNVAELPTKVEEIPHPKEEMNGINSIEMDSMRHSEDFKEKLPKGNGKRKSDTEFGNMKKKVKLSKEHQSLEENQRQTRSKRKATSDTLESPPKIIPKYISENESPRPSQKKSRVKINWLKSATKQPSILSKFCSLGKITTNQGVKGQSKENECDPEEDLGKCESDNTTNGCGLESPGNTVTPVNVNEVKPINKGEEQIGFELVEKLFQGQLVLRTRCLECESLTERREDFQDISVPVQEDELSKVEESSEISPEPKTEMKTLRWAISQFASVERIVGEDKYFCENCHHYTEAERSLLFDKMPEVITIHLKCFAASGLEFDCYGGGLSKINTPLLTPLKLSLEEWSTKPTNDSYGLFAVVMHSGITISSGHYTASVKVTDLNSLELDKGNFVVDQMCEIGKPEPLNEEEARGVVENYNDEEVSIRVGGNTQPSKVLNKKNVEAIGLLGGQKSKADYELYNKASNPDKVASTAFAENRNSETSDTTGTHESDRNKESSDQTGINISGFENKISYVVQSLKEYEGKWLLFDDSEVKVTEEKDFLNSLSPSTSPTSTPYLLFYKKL
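In this screen, compounds sit with the deubiquitinase complex (1nM) for 15 min at room temperature before Ub-Rho is added at 150nM final. Fluorescence rise is then followed for 6 reads every 60 seconds.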
VDR inhibitor – inhibitors of human vitamin D receptor; AID 504847; VDR-SRC2-3 peptide fluorescence polarization, 2 h; Potency, µM, for the others: max response, negative = inhibition, usual class: inhibitors; 0.93% of 400,000 active; further: on the % scale 0 is the no-effect control and ±100 the full control effect
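The screen uses fluorescence polarization to detect compounds that interfere with recruitment of the SRC2-3 coactivator peptide to VDR; plates are read after 2 h at room temperature.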
GCN5L2 inh – inhibitors of human GCN5L2 histone acetyltransferase; GCN5L2 HAT assay, ThioGlo1 CoA-SH fluorescence; Potency, µM (top dose mostly 58.9 µM), without a hit: at the highest dose activity change, negative = inhibition, hits mostly inhibitors; 0.21% of 390,000 active; AID 504327; further: on the % scale 0 is the no-effect control and ±100 the full control effect
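Compounds, pin-transferred from DMSO stocks, meet 20nM GCN5L2 for 15 min before the reaction begins with H3(1-25) peptide (75uM) and acetyl-CoA (70uM). Thiol-reactive ThioGlo1 reports CoA release over 20 min at room temperature.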
PLK1 PBD block – PLK1 (human) polo-box domain binding inhibition; P53350; Plk1 PBD binding of FITC phosphopeptide, fluorescence polarization; Potency, µM, inactives show max response, negative = inhibition, hits mostly inhibitors; 2.8% of 360,000 active; AID 720504; further: series mostly up to about 57 µM; on the % scale 0 is the no-effect control and ±100 the full control effect; nearly all actives have a fitted effect of over 65% in size
An asterisk follows results filed as active; ? = inconclusive; · = no result given; ! = not active in a repeat; [ ] = another dose, or the depositor's remark. Unless noted, the call rests on the fitted dose curve; in most records, active means well fitted curve in the direction sought with a large enough effect; inconclusive means small, poorly fitted or top-dose-only effect, or another doubt; inactive means no such curve, though single readings can be large; an effect the other way counts as inactive or inconclusive. Potency means the concentration at half of the fitted maximal effect.

SMILES | TSG101-PTAP inh | USP1-UAF1 inh | VDR inhibitor | GCN5L2 inh | PLK1 PBD block
Cc1ccc(S(=O)(=O)NCCOc2nc(N(C)C)nc(N(C)C)n2)cc1 | 0% | -22% | ? | 2% | 24µM*
CCOC(=O)C(=CNNc1ccccc1)C(=O)OCC | -2% | 3% | 50µM* | -2% | ?
CC(C)S(=O)(=O)C1=NSC2=NC(=O)/C(=C\c3ccc(-c4ccccc4)o3)C(=N)N21 | 2% | 0% | ? | -29% | 30µM*
Clc1nnc(Cl)c2c1ncn2Cc1ccccc1 | 0% | -10% | -7% | -4% | -12%
Cc1cccc(N2CCN(c3nc4ccc(C)cc4n4cnnc34)CC2C)c1 (stereo unspecified) | · | -29% | -13% | -10% | ·
COc1cccc2cc(C(=O)NCCc3c[nH]c4ccccc34)c(=O)oc12 | -15% | -8% | -24% | -2% | 12µM*
S=C(NCc1ccccc1)Nc1ccc(Cl)cc1 | -1% | -11% | 7% | 1% | 5%
O=S(=O)(c1ccc2oc(=S)[nH]c2c1)N1CCOCC1 | -3% | -15% | ? | -20% | 2.7µM*
COc1cccc(NC(=O)CSC(N)=O)c1 | -1% | -5% | 22µM* | -23% | -6%
O=C(Cc1ccc(Cl)cc1)NCc1ccccc1Cl | 1% | -16% | 7% | -8% | -5%
COc1ccc(-c2oc3ccccc3c2C#CC(C)(C)O)cc1 | -1% | -27% | 3% | -19% | 2%
NC(=O)C1CCN(C2=C(Cl)C(=O)c3ccccc3C2=O)CC1 | -7% | 32µM* | ? | -15% | 27µM*
CN(C)CC(CCC(CN(C)C)C(=O)c1ccccc1)C(=O)c1ccccc1 (stereo unspecified) | -1% | -10% | 45µM* | -10% | 13µM*
Fc1ccc(Nc2ccnc(-c3ccoc3)n2)cc1 | · | · | 25µM* | -9% | ·
Cc1ccc(S(=O)(=O)NNC(=O)C2COc3ccccc3O2)cc1 (stereo unspecified) | -3% | -21% | 3% | -1% | -1%
O=C(O)CN1C(=O)C=CC1=O | · | -28% | · | · | ?
COc1ccc(C2=CC(=O)C[C@H](c3ccc(OC)cc3)C2)cc1 | -6% | -35% | -11% | -6% | 5%
Cc1ccc(OCc2cc(C(=O)N3CCN(CC(=O)NC(C)C)CC3)no2)cn1 | -3% | -23% | -17% | -2% | 27µM*
Cc1ccc(NC(=O)Nc2nnc(SCC(=O)N3CCC(C)CC3)s2)cc1 | · | 17% | -6% | -4% | ·
CO[C@H]1/C=C/O[C@@]2(C)Oc3c(C)c(O)c4c(O)c(c5c(c4c3C2=O)NC2(CCN(CC(C)C)CC2)N=5)=NC(=O)/C(C)=C\C=C\[C@H](C)[C@H](O)[C@@H](C)[C@@H](O)[C@@H](C)[C@H](OC(C)=O)[C@@H]1C | 2% | ? | 40µM*! | 11% | -8%
CCOC(=O)C(Cc1ccccc1)NC(=O)CCc1nnc2ccc(N3CCCC3)nn12 (stereo unspecified) | 0% | -25% | -17% | -16% | 24µM*
O=C(Nc1cccc(F)c1)N1CC2(CCN(C(=O)c3ccco3)CC2)C1 | · | · | -22% | -10% | ·
CCC(=O)OCCNc1cc(SCCC(=O)OC)c2nonc2c1[N+](=O)[O-] | -7% | -10% | ? | -1% | ?
CCOc1ccccc1NC(=O)Nc1nnc(N(C)Cc2ccccc2)s1 | · | -7% | -4% | -2% | ·
C=CCn1c(SCC(=C)C)nc2c1c(=O)[nH]c(=O)n2C | 1% | ? | -7% | -4% | ?
SMILES | TSG101-PTAP inh | USP1-UAF1 inh | VDR inhibitor | GCN5L2 inh | PLK1 PBD block
CCCCc1nc2cc(C(=O)N3CCCCC3COC)ccc2o1 (stereo unspecified) | -3% | 0% | -9% | -15% | 3%
CS(=O)(=O)Nc1cccc(C(=O)CC2(O)C(=O)Nc3ccc(Br)cc32)c1 (stereo unspecified) | 1% | 5% | -11% | -1% | -5%
CCC(=O)Nc1c(C#N)c2nc3ccccc3nc2n1C1CCCCC1 | -6% | -9% | 6% | 1% | 0%
O=C(NC(=S)NCCc1ccc(Cl)cc1)c1ccco1 | -6% | -27% | ? | -4% | 30µM*
Cc1cc2nccnc2cc1C | -3% | -19% | -5% | · | -1%
CCCC[C@]12Cc3cc(C#N)ccc3C(O1)c1c(cc(-c3ccccc3)oc1=O)O2 | · | · | · | -7%[12.7 µM] | ·
CCOC(=O)C1(c2ccccc2)CCCNC1=O (stereo unspecified) | · | -4% | · | · | -10%
CC1(COc2ccc(C[C@H]3SC(=O)NC3=O)cc2)CCCCC1 | · | · | -12% | 35µM* | ·
COc1ccccc1NC(=O)c1cccc(S(=O)(=O)N2CCCCCC2)c1 | · | -20% | -21% | -8% | ·
Cc1ccc(OCC(=O)Nc2ccc(OCc3cc(=O)n4ccsc4n3)cc2)cc1C | · | -26% | -6% | -2% | ·
O=C(Cc1c[nH]c2ccccc12)NCc1ccc(Cl)cc1Cl | -5% | -15% | -22% | 1% | 30µM*
CCOC(=O)/C(=C/c1ccc(OC(=O)c2ccccc2)cc1)C(C)=O | -1% | -16% | ? | -5% | 5.3µM*
C=CCSc1nc(C)c(CC(=C)C)c(=O)[nH]1 | -3% | -14% | 3% | 1% | 6%
CCCCN(C)C(=O)C1CCC(CNS(=O)(=O)c2ccc(Cl)cc2)CC1 (stereo unspecified) | · | -10% | 10% | 3% | ·
CC(C)=CCC1=C(OCC(=O)O)C(=O)c2ccccc2C1=O | -2% | 10µM* | ? | -2% | 30µM*
COc1cc(NC(=O)COC(=O)CCCC2=NS(=O)(=O)c3ccccc3N2)cc(OC)c1 | -7% | -11% | -19% | -3% | 21µM*
CC1C/C(=C/c2ccccn2)C(=O)/C(=C/c2ccccn2)C1 (stereo unspecified) | -1% | -24% | 28µM* | 2% | ?
CCCCc1nc2cc(C(=O)N3CCCCC3CCNC(C)=O)ccc2o1 (stereo unspecified) | -6% | -7% | ? | 2% | 24µM*
CC(C)c1ccc(C2=NC(c3ccncc3)=Nc3ccc(F)cc3N2)cc1 | · | -20% | 20% | -7% | ·
Cc1c(C)c2cc(Cl)c(O)c(CN3CCN(C)CC3)c2oc1=O | -8% | -14% | 1% | 25µM* | -2%
CCCCOc1ccc(C(=O)Nc2ccc3c(c2)N(C(C)=O)CCC3)cc1 | · | -11% | 3% | 10% | ·
